Whole data set: some 25,000 sequences, median “ln(normalized median fluorescence intensity)” near 9.3, cut for the highest 2% near 10. Many of the other results were omitted from the sample, so the highest values are more common in it than they were.

The text below walks through data of the supplement of paper PMC11417369.

For the experiment, the system named is PF3D7_0420300 AP2 domain 1 (GST-tagged). Kind of experiment: gcPBM binding intensity (ln(normalized median fluorescence intensity)); higher = stronger DNA binding. The method in brief:
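DNA-binding domains from P. falciparum, fused to GST and produced in E. coli, were put on an Agilent 4 × 180k double-stranded probe array for 1 h in 1× PBS holding 1% milk, 0.2 mg/ml BSA, 0.5% salmon testes DNA and 0.03% Triton X-100. Probes were primer-extended, 36 bp long and drawn from intergenic genomic regions, with negative controls included. After Alexa488 anti-GST antibody detection and a 488 nm scan, binding intensity was set as the highest Masliner-normalised natural-log median intensity across replicate spots of either probe orientation.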
On to “GTAAGAAACAGACACACACACATATATATATATATA [CACACA_site794]”, for which the “gcPBM binding intensity (ln)” value was found to be 9.79. Under “AAATTATAAATAATTTGTACATAAAAATTGGTAAAG [XGTACX_site5197]” stands 9.07; under “CTTATATATTGCCCTTCACACACACCCATATATATA [CACACA_site8795]”, 10.1. As for TTTTTTTTCTATGTGGTGCACATTATTTTTTTTTTT, the “gcPBM binding intensity (ln)” value is 9.41.

Take “TCAAAAGAAATAAAAACATGCATAAAAGTAAAAATA [TGCATGCA_site832]”: the “gcPBM binding intensity (ln)” value was determined as 9.33. For the sequence “ATAAAAATAACATATAAACACACATATATATATATA [CACACA_site9267]”, the “gcPBM binding intensity (ln)” value turned out to be 9.35.

“CACAAAAAAAATTATACACACACACCCATATATATA [CACACA_site8255]”: the “gcPBM binding intensity (ln)” value was 9.99. Regarding “AATATTTATTTTATATGTACATAATTTATTTTTAAT [XGTACX_site776]”, the “gcPBM binding intensity (ln)” value is 9.26. On to “ATTGTGCTCATCAGCACACACAACATCATGTAATAA [CACACA_site1863]”, for which the “gcPBM binding intensity (ln)” value turned out to be 9.47. On to “TATAAGAAAAATAACACACACATAAACATATATACA [CACACA_site2785]”, for which the “gcPBM binding intensity (ln)” value came to 10.2. Turning to “CGCATACACGGACACACACACACATATATATATATA [CACACA_site4520]”, the “gcPBM binding intensity (ln)” value worked out at 10.1. Under “TAAACAGACATATAAACACACATATAAACAGACATA [CACACA_site7214]” stands 9.91.

Regarding “AAAAAAATAATAAAAAGTACAAAATGTAGAAAATGT [XGTACX_site5018]”, the “gcPBM binding intensity (ln)” value was 9.91. “ACCGTGGGAAGACACACACACACACCCACATATATA [CACACA_site333]”: the “gcPBM binding intensity (ln)” value came to 10.2. As to “AAAAAAAAAAAAAACACACACACACGCAAATACATA [CACACA_site6474]”, the “gcPBM binding intensity (ln)” value was 10.2. Under “TATTAATACGGACACACACACACACTAGATAAAATA [CACACA_site4295]” stands 10.2. Under “TTTCTAATTTATATCACACACATATTTATATAGTAA [CACACA_site6813]” stands 9.41; under “ATAATAATTAACCTATGTACATAGGAAAGTCATAAA [XGTACX_site4387]”, 9.29. Under “AACACATACAAACACACACACAAAAAAAAAAAAAAA [CACACA_site393]” stands 9.78. For the sequence “AGATACTTTCCTCAAACACACAAAACTATACAACAA [CACACA_site1474]”, the “gcPBM binding intensity (ln)” value is 9.45. The same measure for “ATAAAGAAAATATGGAGTACATTTATATCCAATATA [XGTACX_site3085]”: 9.17. The same measure for “ATTATTACTATATGTGTACACATCAACTGGTTTGAT [CACACA_site5563]”: 9.39; for “TATATAAATATACACCCACACACATATATATATATA [CACACA_site9247]”: 9.63.

For the sequence “AACATATAAAAATGTGCACACACACCCATATATATA [CACACA_site1525]”, the “gcPBM binding intensity (ln)” value turned out to be 9.97. Under “TTTTTTATTTTGTGCACACACATAAAAATATATATA [CACACA_site761]” stands 9.5; under “AAAAAAAAAAAAAATACACACAAATAATAAAAATAA [CACACA_site1431]”, 9.85. As to “AAAAAAAAAAAAAGTACACACATACCTATAAATATA [CACACA_site6937]”, the “gcPBM binding intensity (ln)” value was 9.8. In the case of “ATTAAATAAAAAAACACACACATATATACATATATA [CACACA_site3445]”, the “gcPBM binding intensity (ln)” value turned out to be 9.89. With “AAAAAAAAAAAACACACACACACATAAATATATATA [CACACA_site149]”, the “gcPBM binding intensity (ln)” value came out at 10.2. TAAAAATATATATGATTGCACTTAGGACAATATATA: the “gcPBM binding intensity (ln)” value came to 9.14. Under “AAACAAATAAAATTTATTAAAAAGGTCATATTATTA [CACACA_negctrl_site85]” stands 9.12; under “GGTGGTAAAAAACCTGCATGTCGAAATATTAAATAC [TGCATGCA_site33]”, 9.25. The same measure for “TATACAGATAAATACACACACACATATATATATATA [CACACA_site4845]”: 10.

As to “TATAAATATATATATACACACACATACACAAAAAAA [CACACA_site9191]”, the “gcPBM binding intensity (ln)” value was determined as 10.2. “CGTATATATATATACACACACATATATATATGTAAA [CACACA_site195]”: the “gcPBM binding intensity (ln)” value was determined as 9.69. The same measure for “TATGTACAAATATGTACACACACACCGATATATATA [CACACA_site4487]”: 9.96. The same measure for “TACAGACTAAAATACACACACACACGCACATATATA [CACACA_site7875]”: 10.2; for “ATTCATTCATATGTTACACACACACCCACCCATAAA [CACACA_site9066]”: 10.2; for “TATACATATATATACACACACACATATATATATATA [CACACA_site1299]”: 9.95. Consider “CACAGACACCCATACACACACATACCCATATATATA [CACACA_site5023]”, for which the “gcPBM binding intensity (ln)” value turned out to be 10.

In the case of “AAGTACATACATAAAACACACACATATATATATATA [CACACA_site8541]”, the “gcPBM binding intensity (ln)” value came to 9.59.

With “TAAAAAAGAAAATATATACACACCAAAAAAAAAAAA [CACACA_site3146]”, the “gcPBM binding intensity (ln)” value was found to be 9.66. Under “TATAAAAAATATAATTGTACATAAAGGTTAAAATGT [XGTACX_site6138]” stands 9.47; under “TAAATAAATAAAAAAACACACATATAAATATAAATA [CACACA_site7815]”, 9.61.

Turning to “AATACACCCAGACACACACACAAAAAAAAAAAAAAA [CACACA_site513]”, the “gcPBM binding intensity (ln)” value is 9.51.
